The panel holds about 83,000 compounds, 20% with a hit somewhere; the sample as a whole holds those more often.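 Treatment: one concentration, 48 hours, 96-well format. Scoring: percent growth, with anything below 10 considered active.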 Active and inactive are the calls of the source.

For one experiment, the system named is OVCAR-3 ovarian. The experiment can be described thus: NCI-60 one-dose screen, 48 h (100 = growth as untreated, 0 = no growth, -100 = all killed). Conditions: 10 µM unless noted.
On to `O=C(CCCCCCSc1nc(-c2ccc(Cl)cc2)cc(-c2ccc(Cl)cc2)n1)NO`, for which the growth was 22.9% (inactive).

For `O=C1CC(C(F)(F)F)Cc2nc3ccc(Br)cc3cc21` (centres undefined), the growth was 94.2% (inactive).

As to `COc1ccc(C2NC(=O)C(C#N)c3c2sc2c(F)cccc32)cc1` (centres undefined), the growth is 0.617% (active).

In the case of `CCCCCn1sc(=O)n(Cc2ccc(CNC(=O)OCc3ccc4cccc(O)c4n3)cc2)c1=O`, the growth was -84.5% (active).

Take `O=[N+]([O-])c1cccc(N=NNc2cccc([N+](=O)[O-])c2)c1`: the growth was 101% (inactive).

In the case of `CCN(CC)CCCOc1ccc2c(c1)O/C(=C\c1cccc(OC)c1)C2=O`, the growth is 91.2% (inactive).

For `O=C(OCc1ccc2c(Cl)cc(Cl)c(O)c2n1)N1CCNCC1`, the growth was 33.8% (inactive).

As to `C=CCCCCOc1ccccc1-c1cnc(OCCCCC=C)n1C`, the growth was 51.3% (inactive).

`CSc1nc(=S)c2nc(SC)n(-c3ccccc3)c2[nH]1`: the growth was 105% (inactive).

Consider `CC1Cc2c(Cl)ncnc2N(C)c2ccc(O)cc21` (centres undefined), for which the growth is 50.8% (inactive).

Regarding `Nc1nc(Nc2ccccc2)c2ncn(Cc3ccc4c(c3)OCO4)c2n1`, the growth is 24.1% (inactive).

Turning to `COc1ccc(-c2cc(-c3ccc(Cl)cc3)nc(SCCCCCCC(=O)NO)n2)cc1`, the growth was 39% (inactive).

On to `COc1ccc(C(=O)CSc2nccc(Nc3ccc(C(=O)O)cc3)n2)cc1`, for which the growth is 100% (inactive).

On to `CC1(C)OC2[C@@H](CNC(=O)NC(=O)NC(=O)CI)O[C@@H](n3cnc4c(NC(=O)Nc5ccccc5)ncnc43)[C@H]2O1` (some centres undefined), for which the growth is -32.6% (active).

`Cn1cc(-c2noc(-c3cn(C)c4ncc(F)cc34)n2)c2cc(Cl)ccc21`: the growth was 19.7% (inactive).

`COCCCNc1nc(NC(=O)c2cc(Br)cc(C(F)(F)F)c2)cc(-c2cccnc2)n1`: the growth is 109% (inactive).

Turning to `O=C(NCCCNC(=O)OCc1ccc2cccc(O)c2n1)OCc1ccc2cccc(O)c2n1`, the growth is 14.8% (inactive).

For `COc1cccc(-c2[nH]c(=S)ncc2C(=O)c2ccccc2)c1`, the growth is 83.2% (inactive).

In the case of `CCN(CCO)CCC(=O)c1ccc([N+](=O)[O-])cc1`, the growth was 104% (inactive).

Regarding `Cc1ccc(N)c(O)c1`, the growth was 87.7% (inactive).

Regarding `CC(C)C1=NOC(=O)C1=Cc1cn(-c2ccccc2)nc1-c1ccc(Br)cc1`, the growth was 85.4% (inactive).

Regarding `Cc1cc[n+](CCCCCCCCCC[n+]2ccc(C)cc2)cc1`, the growth is 99.4% (inactive).

On to `C[C@@H](NC(=O)[C@@H](CC(=O)N1CCC(N2CCCCC2)CC1)N1C(=O)[C@@H](N2C(=O)OC[C@@H]2c2ccccc2)[C@H]1/C=C/c1cccc(Cl)c1)c1ccccc1`, for which the growth is 74.4% (inactive).

Turning to `C/C=C/C1OC23CCCCC2C(C#N)(C(=N)O3)C1(C#N)C#N` (centres undefined), the growth was 90.2% (inactive).

For `CCCOc1ccc(-c2nc(-c3ccc(N)cc3)cs2)cc1`, the growth is 145% (inactive).

As to `Cc1ccccc1OC(=O)c1cccc(Cl)c1`, the growth is 109% (inactive).

Take `CC(C)c1ccc(C(=O)Nc2nc3ccc(O)cc3s2)cc1`: the growth is 54.1% (inactive).

With `COc1cc(-c2nc(SCCC(C)C)nc(Nc3ccc(S(N)(=O)=O)cc3)c2C#N)cc(OC)c1OC`, the growth was 32.5% (inactive).

For `O=C(CSc1nc2ccc([N+](=O)[O-])cc2[nH]1)Nc1cccc(Cl)c1`, the growth was 19% (inactive).

As for `COc1ccc2nc3cc(Cl)ccc3c(Nc3ccc(O)cc3)c2c1`, the growth is 83% (inactive).

Take `O=C(OCc1ccc2c(Cl)cc(Cl)c(O)c2n1)N1CCN(C(=O)c2cc3cc(F)ccc3[nH]2)CC1`: the growth was -44.1% (active).

On to `COc1ccc(C(C(=O)O)c2ccc(OC)cc2)cc1`, for which the growth is 101% (inactive).

On to `O=C1COCCN1c1ccc(NCc2cn(Cc3ccc(F)cc3)c3ccccc23)cc1`, for which the growth is 3.96% (active).

For the compound `O=C(Nc1cc(-c2cccnc2)nc(NCCCN2CCOCC2)n1)c1cc(Br)cc(C(F)(F)F)c1`, the growth was 79.9% (inactive).

As to `CS(=O)(=O)c1cccnn1`, the growth is 103% (inactive).

Regarding `C[C@]12CCc3c(ccc4cc(O)ccc34)[C@@H]1CC[C@H]2O`, the growth was 94.9% (inactive).

Take `CN(Cc1cccc(C(F)(F)F)c1)C(=O)[C@@H](CC(=O)N1CCC(N2CCCCC2)CC1)N1C(=O)[C@@H](N2C(=O)OC[C@@H]2c2ccccc2)[C@H]1/C=C/c1ccccc1`: the growth was 92.9% (inactive).

For the next experiment, the system named is HS 578T breast. The experiment is described as above. The conditions noted are these: 10 µM unless noted.
Turning to `O=C(CCCCCCSc1nc(-c2ccc(Cl)cc2)cc(-c2ccc(Cl)cc2)n1)NO`, the growth was 69.5% (inactive).

Consider `CCCCCn1sc(=O)n(Cc2ccc(CNC(=O)OCc3ccc4cccc(O)c4n3)cc2)c1=O`, for which the growth is 10.8% (inactive).

For the compound `O=[N+]([O-])c1cccc(N=NNc2cccc([N+](=O)[O-])c2)c1`, the growth was 101% (inactive).

As to `O=C(OCc1ccc2c(Cl)cc(Cl)c(O)c2n1)N1CCNCC1`, the growth is 53.4% (inactive).

With `C=CCCCCOc1ccccc1-c1cnc(OCCCCC=C)n1C`, the growth was 66.4% (inactive).

With `CSc1nc(=S)c2nc(SC)n(-c3ccccc3)c2[nH]1`, the growth was 92.3% (inactive).

In the case of `CC1Cc2c(Cl)ncnc2N(C)c2ccc(O)cc21` (centres undefined), the growth was 28.8% (inactive).

As for `Nc1nc(Nc2ccccc2)c2ncn(Cc3ccc4c(c3)OCO4)c2n1`, the growth is 42.8% (inactive).

As to `COc1ccc(-c2cc(-c3ccc(Cl)cc3)nc(SCCCCCCC(=O)NO)n2)cc1`, the growth was 55.5% (inactive).

In the case of `COc1ccc(C(=O)CSc2nccc(Nc3ccc(C(=O)O)cc3)n2)cc1`, the growth was 84.4% (inactive).

As for `CC1(C)OC2[C@@H](CNC(=O)NC(=O)NC(=O)CI)O[C@@H](n3cnc4c(NC(=O)Nc5ccccc5)ncnc43)[C@H]2O1` (some centres undefined), the growth is 98.7% (inactive).

On to `Cn1cc(-c2noc(-c3cn(C)c4ncc(F)cc34)n2)c2cc(Cl)ccc21`, for which the growth was 47% (inactive).

As for `COCCCNc1nc(NC(=O)c2cc(Br)cc(C(F)(F)F)c2)cc(-c2cccnc2)n1`, the growth was 83% (inactive).

Take `O=C(NCCCNC(=O)OCc1ccc2cccc(O)c2n1)OCc1ccc2cccc(O)c2n1`: the growth was 57.2% (inactive).

As for `CCN(CCO)CCC(=O)c1ccc([N+](=O)[O-])cc1`, the growth was 101% (inactive).

Take `Cc1ccc(N)c(O)c1`: the growth was 92.9% (inactive).

Consider `CC(C)C1=NOC(=O)C1=Cc1cn(-c2ccccc2)nc1-c1ccc(Br)cc1`, for which the growth was 70.4% (inactive).

As for `Cc1cc[n+](CCCCCCCCCC[n+]2ccc(C)cc2)cc1`, the growth was 102% (inactive).

Turning to `C[C@@H](NC(=O)[C@@H](CC(=O)N1CCC(N2CCCCC2)CC1)N1C(=O)[C@@H](N2C(=O)OC[C@@H]2c2ccccc2)[C@H]1/C=C/c1cccc(Cl)c1)c1ccccc1`, the growth is 63.2% (inactive).

For the compound `C/C=C/C1OC23CCCCC2C(C#N)(C(=N)O3)C1(C#N)C#N` (centres undefined), the growth is 96.9% (inactive).

Consider `CCCOc1ccc(-c2nc(-c3ccc(N)cc3)cs2)cc1`, for which the growth was 130% (inactive).

Regarding `CC(C)c1ccc(C(=O)Nc2nc3ccc(O)cc3s2)cc1`, the growth was 72.3% (inactive).

For `COc1cc(-c2nc(SCCC(C)C)nc(Nc3ccc(S(N)(=O)=O)cc3)c2C#N)cc(OC)c1OC`, the growth is 40.5% (inactive).

With `O=C(CSc1nc2ccc([N+](=O)[O-])cc2[nH]1)Nc1cccc(Cl)c1`, the growth is 38.3% (inactive).

Consider `COc1ccc2nc3cc(Cl)ccc3c(Nc3ccc(O)cc3)c2c1`, for which the growth is 76.2% (inactive).

Turning to `O=C(OCc1ccc2c(Cl)cc(Cl)c(O)c2n1)N1CCN(C(=O)c2cc3cc(F)ccc3[nH]2)CC1`, the growth is 12.5% (inactive).

For the compound `COc1ccc(C(C(=O)O)c2ccc(OC)cc2)cc1`, the growth is 129% (inactive).

Turning to `O=C1COCCN1c1ccc(NCc2cn(Cc3ccc(F)cc3)c3ccccc23)cc1`, the growth was 72% (inactive).

Turning to `O=C(Nc1cc(-c2cccnc2)nc(NCCCN2CCOCC2)n1)c1cc(Br)cc(C(F)(F)F)c1`, the growth is 54% (inactive).

On to `CS(=O)(=O)c1cccnn1`, for which the growth was 89.2% (inactive).

Take `C[C@]12CCc3c(ccc4cc(O)ccc34)[C@@H]1CC[C@H]2O`: the growth was 29.8% (inactive).

As to `CN(Cc1cccc(C(F)(F)F)c1)C(=O)[C@@H](CC(=O)N1CCC(N2CCCCC2)CC1)N1C(=O)[C@@H](N2C(=O)OC[C@@H]2c2ccccc2)[C@H]1/C=C/c1ccccc1`, the growth is 61% (inactive).

Source of the values: PubChem BioAssay (NCI).
